{
  "source": "PubChem BioAssay (EPA / NIEHS)",
  "note": "Values joined by “and” are separate entries in the source; they are usually repeats but may differ in a detail not shown here. Equal values may be shown once. Some structures have more than one record in an assay (separate samples or runs), and their calls can disagree. Active and inactive are the calls of the source. The calls were made as follows: active = hit-call score of the fitted dose curve at least 0.9, where 1 is the maximum; inactive = score below 0.9.",
  "data": [
    {"read-out": "Monocyte Chemoattractant Protein-1 (MCP1), CCL2 (gene 6347)", "experiment": "BSK_hDFCGF_MCP1: BioMAP Diversity Plus: hDFCGF Assay for Monocyte Chemoattractant Protein-1 (MCP1) Biomarker Activity (AID 2284285)", "settings": "primary human foreskin fibroblasts", "in_short": "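Human foreskin fibroblasts (hDFCGF system) were exposed to compound and secreted MCP-1 was measured by ELISA after 24 hours. Activity was fitted relative to DMSO. Cytotoxicity was checked by SRB total-protein staining in parallel cultures.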", "values": [
      {"smiles": "O=C(O)C(F)(F)C(F)(F)C(F)(F)C(F)(F)C(F)(F)C(F)(F)C(F)(F)C(F)(F)F", "outcome": "inactive"},
      {"smiles": "O=C(O)C(F)(F)C(F)(F)C(F)(F)C(F)(F)C(F)(F)F", "outcome": "inactive"},
      {"smiles": "COc1ccc(O)c(C(C)(C)C)c1", "outcome": "inactive"},
      {"smiles": "NS(=O)(=O)C(F)(F)C(F)(F)C(F)(F)C(F)(F)C(F)(F)C(F)(F)C(F)(F)C(F)(F)F", "AC50": "21.7 µM (active) and 17.3 µM (active)"},
      {"smiles": "O=C(O)C(F)(F)C(F)(F)C(F)(F)C(F)(F)C(F)(F)C(F)(F)C(F)(F)C(F)(F)C(F)(F)F", "AC50": "56.1 µM (active) and 56.6 µM (active)"},
      {"smiles": "O=S(=O)(O)C(F)(F)C(F)(F)C(F)(F)C(F)(F)C(F)(F)C(F)(F)F", "outcome": "inactive"},
      {"smiles": "O=S(=O)(O)C(F)(F)C(F)(F)C(F)(F)C(F)(F)F", "outcome": "inactive"}
    ]},
    {"read-out": "Vascular cell adhesion molecule 1 (VCAM1), VCAM1 (gene 7412)", "experiment": "BSK_IMphg_VCAM1: BioMAP Diversity Plus: IMphg Assay for Vascular cell adhesion molecule 1 (VCAM1) Biomarker Activity (AID 2284286)", "settings": "primary human endothelial cells with macrophages", "in_short": "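Human venular endothelial cells co-cultured with macrophages; VCAM-1 quantified by ELISA 24 h after dosing, fitted in the positive direction against DMSO. Cytotoxicity was checked in parallel cultures by SRB total-protein staining (0.1% SRB after 10% TCA fixation, 560 nm).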", "values": [
      {"smiles": "O=C(O)C(F)(F)C(F)(F)C(F)(F)C(F)(F)C(F)(F)C(F)(F)C(F)(F)C(F)(F)F", "AC50": "30 µM (active)", "outcome": "inactive"},
      {"smiles": "O=C(O)C(F)(F)C(F)(F)C(F)(F)C(F)(F)C(F)(F)F", "outcome": "inactive"},
      {"smiles": "NS(=O)(=O)C(F)(F)C(F)(F)C(F)(F)C(F)(F)C(F)(F)C(F)(F)C(F)(F)C(F)(F)F", "AC50": "47.3 µM (active) and 56.6 µM (active)"},
      {"smiles": "O=C(O)C(F)(F)C(F)(F)C(F)(F)C(F)(F)C(F)(F)C(F)(F)C(F)(F)C(F)(F)C(F)(F)F", "AC50": "54.8 µM (active) and 26.9 µM (active)"},
      {"smiles": "O=S(=O)(O)C(F)(F)C(F)(F)C(F)(F)C(F)(F)C(F)(F)C(F)(F)F", "outcome": "inactive"},
      {"smiles": "O=S(=O)(O)C(F)(F)C(F)(F)C(F)(F)C(F)(F)F", "outcome": "inactive"}
    ]},
    {"read-out": "Intercellular Adhesion Molecule 1 (ICAM1), ICAM1 (gene 3383)", "experiment": "BSK_hDFCGF_ICAM1: BioMAP Diversity Plus: hDFCGF Assay for Intercellular Adhesion Molecule 1 (ICAM1) Biomarker Activity (AID 2284287)", "settings": "primary human foreskin fibroblasts", "in_short": "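Primary human foreskin fibroblasts (hDFCGF system) dosed with chemical; ICAM-1 quantified by ELISA at 24 h relative to DMSO. Parallel SRB total-protein staining to assess overt cytotoxicity.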", "values": [
      {"smiles": "O=C(O)C(F)(F)C(F)(F)C(F)(F)C(F)(F)C(F)(F)C(F)(F)C(F)(F)C(F)(F)F", "outcome": "inactive"},
      {"smiles": "O=C(O)C(F)(F)C(F)(F)C(F)(F)C(F)(F)C(F)(F)F", "outcome": "inactive"},
      {"smiles": "COc1ccc(O)c(C(C)(C)C)c1", "outcome": "inactive"},
      {"smiles": "NS(=O)(=O)C(F)(F)C(F)(F)C(F)(F)C(F)(F)C(F)(F)C(F)(F)C(F)(F)C(F)(F)F", "AC50": "12.1 µM (active) and 15.7 µM (active)"},
      {"smiles": "O=C(O)C(F)(F)C(F)(F)C(F)(F)C(F)(F)C(F)(F)C(F)(F)C(F)(F)C(F)(F)C(F)(F)F", "AC50": "49.8 µM (active) and 49 µM (active)"},
      {"smiles": "O=S(=O)(O)C(F)(F)C(F)(F)C(F)(F)C(F)(F)C(F)(F)C(F)(F)F", "outcome": "inactive"},
      {"smiles": "O=S(=O)(O)C(F)(F)C(F)(F)C(F)(F)C(F)(F)F", "outcome": "inactive"}
    ]},
    {"read-out": "CD40, CD40 (gene 958)", "experiment": "BSK_IMphg_CD40: BioMAP Diversity Plus: IMphg Assay for CD40 Biomarker Activity (AID 2284288)", "settings": "primary human endothelial cells with macrophages", "in_short": "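Venular endothelial cells co-cultured with macrophages (human primary), CD40 measured by ELISA 24 h after dosing. Positive-direction fit vs DMSO baseline; cytotoxicity tracked by SRB total-protein staining in parallel cultures.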", "values": [
      {"smiles": "O=C(O)C(F)(F)C(F)(F)C(F)(F)C(F)(F)C(F)(F)C(F)(F)C(F)(F)C(F)(F)F", "AC50": "30 µM (active) and 44.9 µM (active)"},
      {"smiles": "O=C(O)C(F)(F)C(F)(F)C(F)(F)C(F)(F)C(F)(F)F", "outcome": "inactive"},
      {"smiles": "NS(=O)(=O)C(F)(F)C(F)(F)C(F)(F)C(F)(F)C(F)(F)C(F)(F)C(F)(F)C(F)(F)F", "AC50": "31.8 µM (active) and 25.7 µM (active)"},
      {"smiles": "O=C(O)C(F)(F)C(F)(F)C(F)(F)C(F)(F)C(F)(F)C(F)(F)C(F)(F)C(F)(F)C(F)(F)F", "AC50": "45.9 µM (active) and 42.3 µM (active)"},
      {"smiles": "O=S(=O)(O)C(F)(F)C(F)(F)C(F)(F)C(F)(F)C(F)(F)C(F)(F)F", "outcome": "inactive"},
      {"smiles": "O=S(=O)(O)C(F)(F)C(F)(F)C(F)(F)C(F)(F)F", "outcome": "inactive"}
    ]}
  ]
}
